Compound activity as filed in PubChem.
ADAM10 inh = ADAM10 inhibition, QFRET primary screen | O14672 | recombinant ADAM10, EDANS/DABCYL FRET peptide cleavage, 3 h | inhibition, % at 7 µM | AID 720582 | hit rate 0.62% among 370,000;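 active means inhibition above a per-campaign cutoff equal to the mean of compounds falling between control-based bounds plus 3 SD, cut at about 20% in these data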;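 further: 0% = DMSO wells while the 100% control is not disclosed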
sPLA2-III inh = Inhibits HGIII-sPLA2 liposome hydrolysis, primary screen; hit rate 0.56% among 370,000; QFRET BODIPY PC-A2 liposome hydrolysis, fluorescence; inhibition, % at 12.2 µM; AID 743126; Q9NZ20;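 active means inhibition above mean plus 3 SD of compounds lying within the high and low control bounds, cut at about 19% in these data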;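 further: 0% = median of test compound wells and 100% = no enzyme DMSO wells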
PLC-gamma1 inh = inhibitors of human phospholipase C gamma1; hit rate 0.84% among 370,000; inhibition, % at 12.2 µM; purified PLC-gamma1, fluorogenic substrate, fluorescence; P19174
proKLK7 act = activators of human kallikrein-7 zymogen. P49862. purified proKLK7, EDANS-DABCYL substrate fluorescence; 100% is mature enzyme control, 0% vehicle. activation, % at 7 µM. hit rate 0.9% among 370,000. AID 652039;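 active means activation above the mean of all tested compounds plus 3 SD, computed per campaign excluding outliers beyond control limits, cut at about 13% in these data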
PLC-beta3 inh = inhibitors of human phospholipase C beta3 | Q01970 | Purified PLC-beta3, fluorogenic substrate, fluorescence | inhibition, % at 12.2 µM | hit rate 0.18% among 370,000 | AID 720704; in the data active means inhibition above about 11%;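 further: 0% = median of compound wells on plate and 100% = full blocker control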
ADAM17 inh = ADAM17 inhibition, QFRET primary screen; hit rate 0.83% among 370,000; P78536; recombinant ADAM17, EDANS/DABCYL FRET peptide cleavage; inhibition, % at 6.95 µM;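 active means inhibition above the mean of compounds lying between control limits plus 3 SD, set per campaign, cut at about 8.5% in these data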;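 further: 0% = DMSO-only wells as the low control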
Target sequence (P78536 215-824 limits assumed): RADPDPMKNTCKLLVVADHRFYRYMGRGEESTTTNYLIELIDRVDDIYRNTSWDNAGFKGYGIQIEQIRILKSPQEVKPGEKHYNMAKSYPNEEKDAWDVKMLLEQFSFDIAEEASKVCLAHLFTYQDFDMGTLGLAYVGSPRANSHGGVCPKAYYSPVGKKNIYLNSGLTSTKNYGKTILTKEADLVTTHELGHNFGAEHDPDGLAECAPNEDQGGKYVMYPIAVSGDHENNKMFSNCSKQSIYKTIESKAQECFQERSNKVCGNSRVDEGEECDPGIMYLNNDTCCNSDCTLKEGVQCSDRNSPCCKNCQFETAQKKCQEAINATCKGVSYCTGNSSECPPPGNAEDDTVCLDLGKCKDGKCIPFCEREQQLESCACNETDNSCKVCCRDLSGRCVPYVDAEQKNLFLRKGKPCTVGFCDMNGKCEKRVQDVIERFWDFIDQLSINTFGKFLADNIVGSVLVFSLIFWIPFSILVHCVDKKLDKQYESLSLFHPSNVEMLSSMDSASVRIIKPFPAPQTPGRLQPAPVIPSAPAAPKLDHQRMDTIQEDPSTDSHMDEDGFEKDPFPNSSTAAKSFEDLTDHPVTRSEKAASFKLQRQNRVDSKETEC
PLCg1 ctr = PLC-gamma1 inhibition, counter-screen for PLC-beta3 hits | purified PLC-gamma1, fluorogenic substrate, fluorescence | shares compounds with PLC-gamma1 inh | hit rate 3.1% among 3,300 | inhibition, % at 12.3 µM
PLCbeta3 conf = human PLC-beta3 inhibition, confirmation | shares compounds with PLC-gamma1 inh | purified PLC-beta3, fluorogenic substrate fluorescence | inhibition, % at 12.3 µM | hit rate 1% among 3,300 | AID 743261; in the data active means inhibition above about 11%
* marks the source's active call; other numbers are inactive results; · = no result shown. Rows were chosen to be rich in hits. Some 3.4% of all compounds tested hit in one or more screens of this group. Unless noted, no stated cut-off is given here; in the data, active means inhibition above about 9.5%; inactive means the rest.

SMILES | ADAM10 inh | sPLA2-III inh | PLC-gamma1 inh | proKLK7 act | PLC-beta3 inh | ADAM17 inh | PLCg1 ctr | PLCbeta3 conf
CC(=O)C1=CCC(c2ccc(Br)cc2)N(S(=O)(=O)c2ccc(C)cc2)C1 (centres undefined) | 6 | -8 | -1 | 0 | -1 | 2 | · | ·
CCOc1ccc(C(=O)Nc2ccc(NC(=O)c3ccccc3)c(C)c2)cc1[N+](=O)[O-] | -1 | -4 | -2 | 0 | -4 | -1 | · | ·
Cc1ccc(OCC(=O)Nc2sc3c(c2C#N)CC(C)(C)NC3(C)C)cc1 | 10 | 7 | 10* | 1 | -51 | 1 | -3 | 2
COc1ccc(CC2(CO)CCN(Cc3nc(C(C)C)cs3)CC2)cc1 | 11 | 8 | 13* | 0 | 7 | 7 | -6 | -1
Cc1cccnc1NC(=O)Nc1ccc(F)cc1 | 2 | -2 | -2 | 0 | 1 | -4 | · | ·
O=C(CNC(=O)c1ccc(Cl)cc1Cl)OCC(=O)N1CCCC1=O | -3 | 0 | 2 | 0 | 2 | -4 | · | ·
Cc1cc(Cl)ccc1C(O)c1ncc(-c2cccc(F)c2)[nH]1 (centres undefined) | -5 | 2 | 1 | 1 | 0 | -2 | · | ·
Cc1ccc(S(=O)(=O)Nc2ccccc2CNC2CCCCC2)cc1 | -10 | 5 | 3 | 0 | -1 | -2 | · | ·
O=C(CS(=O)c1cccc(Cl)c1)Nc1ccccc1Cl (centres undefined) | 2 | 6 | 11* | 0 | 4 | -6 | 11* | 1
COc1ccc(C(CNC(=O)Nc2ccc(Cl)cc2)N2CCN(C)CC2)cc1 (centres undefined) | -5 | -5 | 0 | 0 | -6 | -3 | · | ·
CCOc1cc(CNCCc2ccc(S(N)(=O)=O)cc2)ccc1OCc1ccccc1 | 6 | -18 | 8 | 0 | 5 | 1 | · | ·
CCOc1cccc(C(=O)Nc2ccc(NC(=O)c3ccccc3)c(C)c2)c1 | 13 | -1 | 7 | 0 | 15* | 2 | -3 | 14*
Brc1ccc(-c2cnco2)cc1 | -3 | -1 | 2 | 1 | -4 | 1 | · | ·
O=C(CNC(=O)OCc1ccccc1)NC1CCCCCCC1 | 4 | 3 | 10* | -1 | 7 | 2 | -1 | 2
CCc1nc2n(n1)C(O)c1cc([N+](=O)[O-])ccc1S2 (centres undefined) | 1 | 2 | -1 | 0 | -7 | -3 | · | ·
O=C(/C=N/O)Nc1ccc(F)cc1 | 10 | -13 | 9.5* | 0 | 6 | 0 | -6 | -2
Nc1cc(S(=O)(=O)O)cc([N+](=O)[O-])c1O | 2 | 2 | 33* | 0 | -1 | -1 | 64* | 10
CCN(CC)C(=O)Cn1cc(C(=O)C(=O)N(CC)C2CCCCC2)c2ccccc21 | 0 | -2 | 0 | 1 | -4 | -3 | · | ·
COc1ccccc1NC(=O)c1ccc(NC(=O)Cc2n[nH]c(=O)c3ccccc23)cc1 | 2 | -7 | 0 | 2 | -7 | -10 | · | ·
Nc1ccc(C(=O)O)cc1[N+](=O)[O-] | -1 | 5 | 0 | 0 | -7 | -6 | · | ·
Nc1nnc(COc2ccccc2)s1 | 1 | 2 | 11* | 0 | 1 | 3 | -5 | 0
COCC(=O)Nc1ccccc1C(=O)Nc1ccc(OC)cc1 | 2 | 2 | 11* | -1 | 1 | 2 | -7 | -1
Cc1ccc(CN2CCC(c3cc(-c4ccc(Cl)cc4)n[nH]3)CC2)cc1 | 11 | -13 | 11* | 1 | -2 | 6 | -3 | -5
CCOC(=O)C1CN(S(=O)(=O)c2ccc(C)cc2)c2cc(S(=O)(=O)CC)ccc2O1 (centres undefined) | -2 | 8 | 2 | 0 | 2 | -1 | · | ·
CN(C)S(=O)(=O)c1ccc(NC(=O)c2cc3ccccc3o2)cc1 | -2 | -13 | -3 | 0 | -3 | -1 | · | ·
SMILES | ADAM10 inh | sPLA2-III inh | PLC-gamma1 inh | proKLK7 act | PLC-beta3 inh | ADAM17 inh | PLCg1 ctr | PLCbeta3 conf
COC(=O)c1cn(-c2ccccc2)c(C)c1C(=O)OC | 15 | 2 | 7 | 1 | 12* | 7 | -1 | -2
Cn1nc(SCC(=O)O)sc1=S | -3 | 1 | 0 | 0 | -1 | -1 | · | ·
Cc1c(Br)c(O)c(Br)c2sc(=O)oc12 | 1 | 10 | 9.9* | 0 | -10 | -2 | -29 | -35
CN1CCN(CC(=O)Nc2c(C(=O)C3CC3)oc3ccccc23)CC1 | -9 | -2 | 11* | 0 | 5 | 2 | -4 | -1
Cc1nnc(N/N=C/c2cccc(C(F)(F)F)c2)n1N | 1 | 7 | 13* | -1 | 11 | -2 | -3 | 0
CC(=O)Nc1ccc(C2=NN(Cc3nnc(-c4ccccc4)o3)C(=O)SC2)cc1 | 3 | -12 | 11* | 0 | 9 | 6 | -3 | -3
Cc1ccc(S(=O)(=O)N2CCN(C(=O)Cn3nc(C)c([N+](=O)[O-])c3C)CC2)c(C)c1 | -13 | -4 | 10* | 0 | -8 | -2 | 0 | 2
C/C(Cl)=C\Cn1c(N2CCCCCC2)nc2c1c(=O)n(C)c(=O)n2C | 0 | 7 | 4 | 0 | 5 | 4 | · | ·
COc1ccc(-c2cc(CNC(=O)CN3CCN(C)CC3)on2)cc1 | -5 | 8 | 9.5* | 0 | -369 | -1 | -7 | -2
COc1ccc(NC(=O)COC(=O)CCC2CCCCC2)cc1 | 3 | 1 | -4 | 0 | -6 | -4 | · | ·
N#Cc1ccc(NC(=O)Cn2cnc(S(=O)(=O)N3CCCCC3)c2)cc1 | 6 | 2 | 5 | 0 | -5 | 0 | · | ·
CC(C)OC(=O)c1ccccc1C(=O)c1ccc(N)c([N+](=O)[O-])c1 | 11 | 5 | 9.8* | 1 | 3 | 6 | -3 | 0
Cc1c(N2C(=O)/C(=C/c3ccc(N(C)C)cc3)N(C)C2=S)c(=O)n(-c2ccccc2)n1C | 4 | 10 | -1 | 0 | -8 | 1 | · | ·
CC[C@]12c3[nH]c4ccccc4c3CCN1C(=O)C(CC(=O)NCCN1CCOCC1)C[C@@H]2C(=O)N1CCN(C(=O)c2ccco2)CC1 (some centres undefined) | -3 | -1 | -4 | 1 | 3 | -3 | · | ·
COc1ccccc1NC(=O)COc1ccc(/C=N/NC(=O)CSCc2ccc(Cl)cc2)cc1 | -2 | 6 | 9.5* | 0 | 10 | 5 | 3 | 5
CC(=O)Nc1ccc(S(=O)(=O)NC2CC(=O)N(c3ccc4c(c3)OCCO4)C2)cc1 (centres undefined) | -3 | 3 | 0 | 0 | 4 | 0 | · | ·
